Source: the supplement of paper PMC6555819

Experiments:
Experiment in all cases: PBM binding z-score (relative to random genomic background probes); higher = stronger binding; sequences stand for … in GC…GCGATTGACAGCGTAGAATGAAGG
[1] = test system: RARb homodimer (NR concentration 270 nM)
Outline: (§1)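 Custom Agilent 4×180K protein-binding microarrays carried double-stranded probes, each with a 34-nt variable region. These regions held direct-repeat seeds, single-nucleotide variants, half-site ablations and random human genomic background sequences. Ligand-free nuclear receptor dimers were incubated on the arrays for 1 h, antibodies against each partner (one per run) detected binding, and scanned fluorescence was regression-normalized. Binding z-scores take the random background probes as reference.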

[2] = test system: RARg:RXRa (NR concentration 270 nM, RXRa partner concentration 90 nM)
Outline: as §1

[3] = test system: RARg homodimer (NR concentration 270 nM)
Outline: as §1

[4] = test system: RXRa DBDmut IVT, anti-RXR (DBD mutation: RXRa K156A/R161A, NR concentration 90 nM)
Outline: as §1

[5] = test system: RXRa homodimer (NR concentration 180 nM)
Outline: as §1

[6] = test system: THRa:RXRa (NR concentration 90 nM, RXRa partner concentration 90 nM)
Outline: as §1

[7] = test system: THRa homodimer (NR concentration 90 nM)
Outline: as §1

[8] = test system: VDR homodimer (NR concentration 270 nM)
Outline: as §1

| Sequence | PBM binding z-score [1] | PBM binding z-score [2] | PBM binding z-score [3] | PBM binding z-score [4] | PBM binding z-score [5] | PBM binding z-score [6] | PBM binding z-score [7] | PBM binding z-score [8] |
| --- | --- | --- | --- | --- | --- | --- | --- | --- |
| GCTGCTAGGTCAGGTTGCTCAGCTAACGGGTACG | 2.14 | 2.32 | 2.99 | 0.623 | 0.855 | 1.49 | 0.194 | 0.297 |
| GCCGCTAGGTCAGGTTGGTCAGCTAACGGGTACG | 2.77 | 2.62 | 3.67 | 0.508 | 1.1 | 1.81 | 0.524 | 0.312 |
| CCGACTGGGGCAAGCTTACCATAACGCACAGCCA | -0.00597 | 0.179 | 0.523 | 0.00515 | -0.0329 | -0.39 | -0.624 | -0.428 |
| TCTTGTAGATCAGCAGGTTAAGACAGCTGGCCAA | 0.0345 | 0.0307 | -0.276 | 0.415 | 0.431 | 0.272 | -0.416 | -0.184 |
| CCTTACGGGTCACTGGCAGGTTATAGCATTTGGA | 3.16 | 5.81 | 4.75 | 1.66 | 4.96 | 3.14 | 0.323 | 1.16 |
| TCATATAGGTAAATGCTAGGTGAAAGACCGATCT | 0.314 | 0.683 | 0.454 | 1.44 | 1.15 | 1.32 | 0.328 | 0.112 |
| CTCGAAAGGTAGTGCTCAGGTGAGTATACCAAAC | -0.0122 | -0.12 | 0.0951 | -0.0232 | -0.198 | 1.61 | 0.482 | -0.438 |
